Pin1 inhibitor – qHTS Assay to Find Inhibitors of Pin1 | Peptidyl-prolyl cis-trans isomerase NIMA-interacting 1 (Homo sapiens), Q13526 | 390,000 tested, 0.009% active | Potency, µM (highest dose often 115 µM), hits mostly inhibitors | Pin1 FP peptide displacement, HiFluor488, 10 min | AID 504891, 2011; active = well fitted inhibition curve with a large enough effect in the polarisation, with a control signal flat, not every such curve was filed as active; inconclusive = small, poorly fitted or top-dose-only effect, or effect the other way, or a change in a side signal; inactive = no such curve, though single readings can be large or run the other way; the % refers to the polarisation
Target sequence (Q13526 whole entry, looked up): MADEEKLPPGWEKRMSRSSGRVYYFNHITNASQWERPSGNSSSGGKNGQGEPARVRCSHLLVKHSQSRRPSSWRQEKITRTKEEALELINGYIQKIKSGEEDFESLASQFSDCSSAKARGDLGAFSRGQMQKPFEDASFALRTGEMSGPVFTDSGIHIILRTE
PI4K2A inh – qHTS for small molecular inhibitors of PI4K2A | activity change, negative = inhibition, % at 76.9 µM | 420,000 tested, 0.13% active | purified PI4K2A, ADP-Glo luminescence, 1 h; stronger effect = lower value | Phosphatidylinositol 4-kinase type 2-alpha (Homo sapiens), Q9BTU6; in the data active = activity change below about -50%; inconclusive = mostly about -30% to -49%
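Compounds are screened against recombinant PI4K2A using PI as substrate and ATP, the latter dispensed at 300 microM. Reactions run one hour at ambient temperature before ADP-Glo detection; full inhibition defined by wells lacking enzyme.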
PI5P4Ka inh – qHTS for Inhibitors of phosphatidylinositol 5-phosphate 4-kinase (PI5P4K). Phosphatidylinositol 5-phosphate 4-kinase type-2 alpha (Homo sapiens), P48426. max response, %. 330,000 tested, 1.2% active. PI5P4Kalpha enzyme, ADP-Glo luminescence, 60 min; stronger effect = lower value; active = max response of -50% or lower; inconclusive = between -30% and -50%; inactive = -30% or higher; also: value at the top dose of about 77 µM
Target sequence (P48426 whole entry, looked up): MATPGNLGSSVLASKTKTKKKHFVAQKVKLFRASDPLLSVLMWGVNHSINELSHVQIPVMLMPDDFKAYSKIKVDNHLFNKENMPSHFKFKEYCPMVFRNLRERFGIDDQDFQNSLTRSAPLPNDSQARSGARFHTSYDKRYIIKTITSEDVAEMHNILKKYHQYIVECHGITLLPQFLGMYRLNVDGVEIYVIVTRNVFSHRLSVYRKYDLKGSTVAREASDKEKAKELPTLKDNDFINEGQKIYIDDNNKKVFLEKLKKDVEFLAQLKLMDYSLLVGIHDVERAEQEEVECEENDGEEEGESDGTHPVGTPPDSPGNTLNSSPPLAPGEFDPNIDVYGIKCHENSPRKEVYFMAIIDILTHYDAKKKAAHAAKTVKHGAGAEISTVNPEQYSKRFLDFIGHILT
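Compounds were pin-transferred onto PI5P4Kalpha and substrate in HEPES pH 7.4 buffer with EGTA, CHAPS and 5% DMSO. ATP (5 microM final) started the reaction, which ran 60 minutes at room temperature before ADP-Glo detection.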
Tb PGK inh – qHTS Assay to Find Inhibitors of Phosphoglycerate Kinase; Potency, µM (top dose mostly 57.5 µM), actives largely listed as inhibitors; AID 602233, 2012; 380,000 tested, 0.043% active; PGK/GAPDH coupled, Kinase-Glo luminescence, 60 min; also: nearly all actives have a fitted effect of over 60% in size
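Recombinant glycosomal PGK reaction used 1,3-bisphosphoglycerate generated in-well by GAPDH (100nM final) in 100mM TEA pH 7.6, 5mM MgCl2, 0.01% Tween-20. After 60 minutes at room temperature, ATP was read by Kinase-Glo Plus luminescence end-point.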
Tb PFK block – qHTS Assay to Find Inhibitors of T. brucei phosphofructokinase. ATP-dependent 6-phosphofructokinase (Trypanosoma brucei brucei), O15648. T. brucei PFK, ADP-Glo luminescence. Potency, µM (doses to about 57.5 µM), hits mostly inhibitors. 330,000 tested, 0.17% active; also: nearly all actives have a fitted effect of over 60% in size
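In TEA buffer at pH 8.0 with 5 mM MgCl2, enzyme (1.25 nM) converted F6P (0.5 mM) and ATP (0.1 mM) for 45 min at room temperature. ADP product was read by luciferase luminescence.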
ADP-Glo counter – qHTS for Inhibitors of PI5P4K: ADP-Glo counter assay. AID 743285, 2014. Potency, µM (top dose mostly 76.9 µM), actives largely listed as inhibitors. ADP-Glo detection counter-screen, luciferase luminescence, no enzyme. 1,100 tested, under 10 active. shares compounds with PI5P4Ka inh
Numbers stand for hits; – = inactive; ? = inconclusive; · = not tested or not shown. This excerpt belongs to a sample that is enriched for hits. Unless noted, calls follow the shape of the dose curve; as a rule, active = well fitted curve in the direction sought with a large enough effect; inconclusive = small, poorly fitted or top-dose-only effect, or another doubt; inactive = no such curve, though single readings can be large; an effect the other way counts as inactive or inconclusive.

SMILES | Pin1 inhibitor | PI4K2A inh | PI5P4Ka inh | Tb PGK inh | Tb PFK block | ADP-Glo counter
O=C(CSc1nc(=O)n(Cc2ccccn2)c2c1CCC2)Nc1cccc(Cl)c1 | – | – | · | – | · | ·
Cc1csc(NC(=O)CSc2nc3sc(C)c(C)c3c(=O)[nH]2)n1 | – | – | -57 | – | – | –
Cc1ccc(N(CC(=O)N2CCN(c3ccc(Cl)cc3)CC2)S(=O)(=O)c2c(C)noc2C)cc1 | – | – | · | – | · | ·
O=c1c2c(nc3cc(-c4ccccc4Cl)[nH]n13)CCS2 | ? | – | – | – | – | ·
O=C(NCc1ccco1)c1ccc(S(=O)(=O)N2CCOCC2)cc1 | – | – | -53 | – | – | –
CCN(CC)C(=S)SCC(=O)c1ccccc1 | – | – | · | – | – | ·
COc1ccc(/C=C/C=C2\N=C(SC)SC2=O)cc1 | – | – | – | – | – | ·
CCc1ccc(CNC(=O)c2cc3n(n2)CCCN(Cc2ccccc2)C3=O)cc1 | – | – | · | – | · | ·
CC(C)(C)N1C(=O)c2ccccc2NC(=O)C1C(=O)NCCc1ccccc1F (stereo unspecified) | · | – | – | · | · | ·
Cc1ccc(S(=O)(=O)c2cc(Nc3ccccc3)ccc2O)cc1 | – | – | – | – | – | ·
O=C(NCc1ccco1)c1ccc(S(=O)(=O)N2CCCCC2)cc1 | – | – | – | – | – | ·
Cc1c(C(=O)O)sc2ncnc(N3CCCCC3C)c12 (stereo unspecified) | – | – | · | – | – | –
COc1ccc(Nc2ccc(Cl)cc2)c(C(=O)O)c1 | – | – | -52 | – | – | –
CC(=O)N1CCN(S(=O)(=O)c2cccc(C(=O)Nc3ccc(F)c(F)c3)c2)CC1 | ? | – | – | – | – | –
COc1ccccc1NC(=O)N1CCCC1C(=O)NC1CCCCC1 (stereo unspecified) | – | – | – | – | – | ·
COC(=O)c1ccc2nc(-c3ccco3)c(Cc3ccc(C)cc3)n2c1 | · | – | – | · | · | ·
COC(=O)c1ccc2nc(-c3ccco3)c(Cc3ccc(OC)cc3C)n2c1 | · | ? | -80 | · | · | –
Cc1cc2ccccc2c(=O)n1CC(=O)NCC1COc2ccccc2O1 (stereo unspecified) | – | – | – | – | – | ·
O=C(CSc1nnc(CNC(=O)c2c(F)cccc2F)o1)NCc1ccc2c(c1)OCO2 | · | – | – | – | · | ·
COc1cc2nc(COc3ccccc3[N+](=O)[O-])oc(=O)c2cc1OC | – | – | -57 | – | – | –
CCOc1ccccc1CN1CCN(Cc2ccc3cccc(OC)c3n2)CC1CCO (stereo unspecified) | – | – | – | – | – | ·
CCOC(=O)Cc1cc(=O)n2[nH]c(-c3ccccc3)c(-c3ccccc3)c2n1 | – | – | -50 | – | – | –
Cc1c(-c2cc(C(=O)O)on2)cnn1C | – | – | -50.8 | – | – | –
O=C(O)Cc1nc(-c2cccnc2)sc1-c1ccc(Br)cc1 | – | – | -61.3 | – | – | –
COC(=O)c1c(C)oc2ccc(N(C(=O)c3ccncc3)S(=O)(=O)c3ccc(C)cc3C)cc12 | – | – | – | – | – | ·
SMILES | Pin1 inhibitor | PI4K2A inh | PI5P4Ka inh | Tb PGK inh | Tb PFK block | ADP-Glo counter
COCCNc1nc(NCC2CCCCC2)c2sc(-c3ccccc3)cc2n1 | · | – | · | · | · | –
S=C(NCc1ccco1)NCc1ccco1 | – | – | -76 | – | · | –
O=S(=O)(c1ccccc1)c1nc(-c2ccco2)oc1N1CCCCCC1 | – | – | -53 | – | – | –
O=C(Nc1ccc(F)cc1)Nc1sccc1-c1nc2ccccc2s1 | ? | – | – | – | – | ·
c1ccc(-c2cc3nc(NCC4CC4)nc(NCC4CCCCC4)c3s2)cc1 | · | – | · | · | · | –
CCn1cc(C(=O)N2CCN(c3cccc(C)c3C)CC2)c(=O)c2ccc(C)nc21 | ? | – | -73 | – | – | –
COc1cc2c(cc1OC)C(C(C(=O)N(CCc1ccc(OC)c(OC)c1OC)CCc1ccc(OC)c(OC)c1OC)c1ccccc1)=NCC2 (stereo unspecified) | · | – | · | · | · | ·
CCC(C)(NC(=O)Cc1c[nH]c2ccccc12)C(=O)NC1CCCCC1 (stereo unspecified) | – | – | – | – | – | ·
COc1ccc(NC2CCCN(C(=O)CCCn3cncn3)C2)cc1 (stereo unspecified) | · | · | · | · | – | ·
Nc1ccc(C(=O)N/N=C/c2cn(Cc3ccc(F)cc3)c3ccccc23)cc1 | – | – | – | – | – | ·
COc1ccccc1CNc1nc(Nc2cccc(-c3cnco3)c2)c2sccc2n1 | · | – | · | · | · | –
CCOc1ccc(C(F)(F)F)cc1NC(=O)c1ccc(OC)c([N+](=O)[O-])c1 | – | – | · | – | – | ·
O=S(=O)(O)c1cc(O)c2cc(Nc3ccccc3)ccc2c1 | ? | – | -69 | ? | · | –
NS(=O)(=O)c1ccc(-c2ccc(C=C3C(=O)c4ccccc4C3=O)o2)cc1 | – | – | – | – | – | ·
COc1cccc(C(=O)Nc2ccc(N3CCN(C(=O)c4cccs4)CC3)cc2)c1 | – | – | – | – | – | ·
COc1ccc(NC(=O)CSc2nnc(-c3ccco3)c(-c3ccco3)n2)cc1OC | ? | ? | -52 | – | – | –
COC(=O)c1c(NC(C)=O)sc(C(=O)Nc2ccccc2)c1C | – | – | ? | – | – | –
CCCOc1ccc(C(=O)NCCC(=O)NCCCC(=O)OCC)cc1 | – | – | · | – | – | ·
O=C(Nc1cccc(-c2nc3ccccc3s2)c1)c1ccc2c(c1)OCO2 | – | – | · | – | – | ·
N#Cc1c(SCC(=O)Nc2nccs2)sc2c(O)cc(=O)[nH]c12 | ? | – | -94.5 | – | – | –
O=C(NCc1ccco1)c1ccc([N+](=O)[O-])o1 | – | – | -63 | – | – | –
